M1 ag: human M1 muscarinic receptor agonists, primary screen, Fluo-8 calcium fluorescence, CHO-K1 cells, HTS; CHO-K1 hM1, agonist mode; 0% DMSO, 100% acetylcholine EC100; activation, % at 3 µM; hit rate 0.33% among 360,000; AID 588814, 2011;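 active means activation above the run's mean compound activation plus 3 SD, cut at about 16% in these data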;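 further: peak over basal fluorescence ratio within a 140 s kinetic read after compound addition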
CHRM4 agonist: human M4 muscarinic receptor agonists, primary screen, CHO-K1 cells, Fluo-8 calcium fluorescence. Muscarinic acetylcholine receptor M4 (Homo sapiens), P08173. CHO-K1 hM4/Gqi5; vehicle 0%, full acetylcholine response 100%. activation, % at 3 µM. hit rate 0.14% among 360,000;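 active means activation above the run mean over all test wells plus 3 SD, cut at about 32% in these data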;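 further: peak over basal fluorescence ratio per well then scaled between controls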
Target sequence (P08173 whole entry, looked up): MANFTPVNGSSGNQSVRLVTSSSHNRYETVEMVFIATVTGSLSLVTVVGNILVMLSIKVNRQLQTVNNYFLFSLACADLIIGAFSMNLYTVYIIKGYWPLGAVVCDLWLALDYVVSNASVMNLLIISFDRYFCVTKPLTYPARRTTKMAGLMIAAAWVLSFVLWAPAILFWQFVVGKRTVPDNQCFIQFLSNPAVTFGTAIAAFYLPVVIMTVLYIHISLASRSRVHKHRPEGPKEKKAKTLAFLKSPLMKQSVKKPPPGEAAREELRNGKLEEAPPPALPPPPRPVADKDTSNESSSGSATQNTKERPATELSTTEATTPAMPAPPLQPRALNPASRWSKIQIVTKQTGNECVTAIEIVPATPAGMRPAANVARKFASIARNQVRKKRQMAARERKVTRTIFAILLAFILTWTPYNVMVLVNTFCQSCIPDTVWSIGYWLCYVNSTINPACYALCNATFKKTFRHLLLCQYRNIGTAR
CHRM4 antagonist: human M4 muscarinic receptor antagonists, primary screen, CHO cells, Fluo-8 calcium fluorescence | Muscarinic acetylcholine receptor M4 (Homo sapiens), P08173 | CHO-hM4 cells, ACh EC80 | inhibition, % at 3 µM | hit rate 0.73% among 360,000;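 active means inhibition above its plate's cutoff, the mean inhibition of sample wells plus 3 SD, cut at about 27% in these data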
CHRM1 PAM: human M1 muscarinic receptor positive allosteric modulators, primary screen, CHO-K1 cells, Fluo-8 calcium fluorescence, 1536-well. AID 588819, 2011. Muscarinic acetylcholine receptor M1 (Homo sapiens), P11229. activation, % at 3 µM. hit rate 0.088% among 360,000. CHO-K1 hM1, ACh EC20; 0% = ACh EC20, 100% = maximal ACh; in the data active means activation above about 19%, passing the limit was not always enough
M1 antag: human M1 muscarinic receptor antagonists, primary screen, CHO-K1 cells, Fluo-8 calcium fluorescence, 1536-well. Muscarinic acetylcholine receptor M1 (Homo sapiens), P11229. CHO-K1 hM1, ACh EC80 antagonist. inhibition, % at 3 µM. hit rate 1.3% among 360,000. AID 588852, 2011;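 active means percent inhibition above its own plate's cutoff, namely the mean of that plate's compound wells plus 3 SD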;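 further: peak over basal fluorescence ratio during 140 s after agonist addition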
M4 PAM: human M4 muscarinic receptor positive allosteric modulators, primary screen, CHO-K1 cells, Fluo-8 calcium fluorescence. CHO-K1 hM4/Gqi5, ACh EC20; 0% = ACh EC20, 100% = maximal ACh. activation, % at 3 µM. hit rate 0.4% among 360,000. AID 624126, 2012;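 active means activation above its plate's cutoff, the mean activation of sample wells plus 3 SD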
A number is an active result; i = inactive; nt = not tested or not shown; ! = repeats disagree. Most compounds without a hit are left out; they make up all but 2.2% or so of the library.

SMILES	M1 ag	CHRM4 agonist	CHRM4 antagonist	CHRM1 PAM	M1 antag	M4 PAM
Cc1cccc(CCN=C(N)NS(=O)(=O)c2ccccc2)c1	i	i	i	i	i	i
O=C(/C=C/c1ccccc1)NC(NC(=S)Nc1ccc(Cl)cc1)C(Cl)(Cl)Cl (stereo not given)	i	i	i	i	i	i
CC(C)(C)OC(=O)NC1CC2CCCC(C1)N2Cc1ccccc1 (stereo not given)	i	i	83	i	98	i
Clc1ccc(-n2nnnc2-c2cnc3ccccc3c2-c2ccccc2)cc1	i	i	i	i	i	i
CCCOc1ccc(C(=O)NC(=S)NNC(=O)c2c(-c3ccccc3)noc2C)cc1	97	32	i	i	62	i
CCOC(=O)CSc1nc(-c2ccccc2)nc2ccc(F)cc12	i	i	i	i	i	28
O=C(CCC1CCCN(Cc2cccc3c2OCO3)C1)NCc1ccc(F)c(F)c1 (stereo not given)	i	i	i	i	42	i
O=C1CCCN2N=C(SCC(=O)Nc3cccc(C(F)(F)F)c3)SC2=N1	i	i	i	i	26.6	i
Fc1ccc(N2CCN(C3=Nc4cccc5cccc3c45)CC2)cc1	i	i	i	i	88	i
Cc1ccc(NC(=O)C2CCN(c3ncnc4sc(C)c(C)c34)CC2)cc1S(=O)(=O)N(C)C	i	i	i	i	i	i
CC(C)(C)C(=O)/C=c1\s/c(=C\c2ccc(-c3ccc([N+](=O)[O-])cc3)o2)c(=O)n1CC(=O)NC(N)=O	23.3	i	i	i	39.0	i
CCc1cnc(Nc2nc(C(N)Cc3ccc(Cl)cc3)cs2)nc1 (stereo not given)	i	i	i	i	i	i
COc1ccc(C(CNc2ccc(S(=O)(=O)N3CCCC3)cc2[N+](=O)[O-])N2CCCC2)cc1 (stereo not given)	i	i	i	i	75	i
COc1ccc(CN2CCN(C(=O)c3cccnc3)CC2)cc1Br	i	i	i	i	i	i
O=C(NCc1ccc(Cl)cc1)C1C2C=CC3(CN(Cc4cccnc4)C(=O)C13)O2 (stereo not given)	i	i	i	i	i	i
O=Cc1cc(Cl)ccc1OCCN1CCC(Cc2ccccc2)CC1	i	i	i	i	54.7	i
CCc1ccc(NS(=O)(=O)c2ccc(OC)c(C)c2)cc1	i	i	i	i	i	i
Fc1ccccc1Cn1c2[n+](c3ccc(C(F)(F)F)cc31)CCCCC2	i	i	i	i	34	i
O=C(NNC(=O)c1ccccc1F)c1cccc(S(=O)(=O)N2CCc3ccccc32)c1	i	i	i	i	37.6	i
CSc1ccccc1OCc1cc(C(=O)N2CCCC(C)C2)no1 (stereo not given)	i	i	i	i	i	i
CC1Cc2ccccc2N1S(=O)(=O)c1cccc(C(=O)NCCCO)c1 (stereo not given)	i	i	i	i	i	i
CC(=O)OCC(=O)[C@@]1(O)CC[C@H]2[C@@H]3CCC4=CC(=O)CC[C@]4(C)[C@H]3[C@@H](O)C[C@@]21C	i	i	i	i	i	i
CCOc1ccc(NC(=O)Cn2sc3nc(C)cc(C)c3c2=O)cc1	i	i	55	i	i	i
Cn1ccnc1C1CCCCN1C(=O)c1cc(COc2ccc(F)cc2Cl)on1 (stereo not given)	i	i	i	i	36.3	i
CC(=O)c1ccc(S(=O)(=O)N2CCN(c3nc(-c4cccnc4)nc4ccccc34)CC2)cc1	i	i	i	i	76.2	i
SMILES	M1 ag	CHRM4 agonist	CHRM4 antagonist	CHRM1 PAM	M1 antag	M4 PAM
CC1CN(c2nc3c(c(=O)n(C)c(=O)n3C)n2Cc2c(F)cccc2Cl)CC(C)O1 (stereo not given)	18	i	i	i	i	i
CCN(CC)CCNC(=O)c1ccc(NC(=O)c2cccc(S(=O)(=O)N3CCc4ccccc43)c2)cc1	i	i	61	i	100	i
O=[N+]([O-])c1cc(S(=O)(=O)NCCN2CCOCC2)ccc1Sc1nnnn1-c1ccccc1	i	i	49	i	62	i
O=C(Cc1csc(Nc2nc(=S)[nH]c3ccccc23)n1)NCc1ccccc1Cl	i	i	i	i	i	i
CCc1ccc2oc(=O)cc(CN3CCN(Cc4ccccc4)CC3)c2c1	i	i	65	i	i	i
N#CCCN1CCN(CCC#N)C1=S	16	i	i	i	i	i
CC1(C(=O)O)CCCN1C(=O)c1ccco1 (stereo not given)	i	i	i	i	i	i
COCC1CCCCN1C(=O)c1cc(COc2ccc3ncccc3c2)on1 (stereo not given)	i	32	34	i	55	i
O=C(NCCCN1CCOCC1)c1ccc(Sc2cccc(Cl)c2)c([N+](=O)[O-])c1	i	i	46.6	i	82.5	i
O=C(CN1CCCC1)N1c2ccccc2Sc2ccccc21	i	i	60.9	i	97.0	i
COc1ccc(C(=O)NCCN2CCOCC2)cc1[N+](=O)[O-]	i	i	i	i	i	i
COC(C(=O)Nc1ccc(S(=O)(=O)Nc2ccc(F)cc2)cc1)c1ccccc1 (stereo not given)	18	i	i	i	i	i
CCCCCCn1c(=O)c(Cc2ccccc2)c(O)c2ccccc21	i	i	i	i	i	i
CC1Cc2ccccc2N1S(=O)(=O)c1cccc(C(=O)NNC(=O)c2ccccc2F)c1 (stereo not given)	i	i	i	i	i	i
Cc1nn(Cc2ccc(F)cc2)c(C)c1NC(=O)c1cnn2c1NC(c1cccs1)CC2C(F)(F)F (stereo not given)	i	i	i	i	i	i
COc1ccc(CCNCC(O)c2ccccc2)cc1 (stereo not given)	i	i	i	i	i	i
Cc1ccc(C(OCC(C)(C)C[N+](C)(C)C)c2ccccc2)cc1 (stereo not given)	i	i	52	i	99	i
O=C(CSc1n[nH]c(=O)n1C1CC1)Nc1ccccc1	i	i	i	i	i	i
CCC1CCC(C(=O)NC(C(=O)NCCc2ccc(S(N)(=O)=O)cc2)C(C)C)CC1 (stereo not given)	i	i	i	i	i	i
O=C(CN1C(=O)CC(c2ccco2)Sc2ccccc21)Nc1ccc2c(c1)OCCO2 (stereo not given)	i	i	i	i	37.7	i
CCCCN(CCCNC(=O)Cn1nc(CC)n2c(cc3sc(C)cc32)c1=O)Cc1ccccc1	i	i	i	i	i	i
COc1ccc(C)cc1-n1nnnc1SCC(=O)c1ccc2c(c1)OCCO2	i	i	i	i	i	i
Cc1ncc(CN2CCCC(C(=O)Nc3ccc(-c4ccco4)cc3)C2)n1C (stereo not given)	i	i	30.9	i	i	i
Cc1cc(=O)n2nc(-c3ccccc3)sc2c1C#N	i	i	i	i	i	i
CCN1CCN(c2ccc(NC(=O)c3ccc4c(c3)OCO4)cc2)CC1	i	i	i	i	i	i
NC(Cc1ccc(C(F)(F)F)cc1)c1csc(Nc2ccccn2)n1 (stereo not given)	i	41.0	i	i	i	i

Compound activity as filed in PubChem.
